Growth data for 13 molecules are collected here from PubChem BioAssay (NCI).

“And” between values parts separate entries of the source, which are not always exact repeats. Equal entries are not always repeated. The panel holds about 83,000 compounds, 20% with a hit somewhere; the sample as a whole holds those more often.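 The test compound was applied at a single concentration to cells in 96-well plates for 48 hours, and percent growth was recorded.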 The source made the active and inactive calls. The calls were made as follows: active = growth percent below 10; inactive = the rest.

Test systems include SR leukemia; OVCAR-8 ovarian; OVCAR-5 ovarian; OVCAR-4 ovarian; SK-OV-3 ovarian; IGROV1 ovarian; OVCAR-3 ovarian; HS 578T breast; NCI/ADR-RES ovarian; RPMI-8226 leukemia.
Holding throughout (test): NCI-60 one-dose screen, 48 h (100 = growth as untreated, 0 = no growth, -100 = all killed)
Holding throughout (settings): 10 µM unless noted

As to `O=C(c1ccc(Cl)cc1)C1C(c2ccccc2)C1[N+](=O)[O-]` (centres undefined), the growth in the assay with SR leukemia was 78% (inactive); in the assay on OVCAR-8 ovarian it was 99% (inactive); in the assay with OVCAR-5 ovarian, 109% (inactive); in the assay on OVCAR-4 ovarian, 99% (inactive); with SK-OV-3 ovarian, 105% (inactive); in the assay on IGROV1 ovarian, 103% (inactive). In addition, the values for the growth in the assay with OVCAR-3 ovarian, with HS 578T breast and in the assay on NCI/ADR-RES ovarian were 97.8% (inactive), 96% (inactive) and 99.7% (inactive), respectively.

`Cc1ccc(S(=O)(=O)n2ccnc2)cc1`: the growth with SR leukemia was 140% (inactive); with OVCAR-8 ovarian, 100% (inactive); with OVCAR-5 ovarian it was 102% (inactive); in the assay with SK-OV-3 ovarian, 123% (inactive); in the assay with IGROV1 ovarian, 75.5% (inactive); in the assay with OVCAR-3 ovarian it was 101% (inactive). The growth in the assay with HS 578T breast was 111% (inactive); with NCI/ADR-RES ovarian, 101% (inactive).

As to `CCN(CC)Cc1cc2[nH]c3c4ccc(Cl)cc4ncc3c2cc1OC`, the growth was -49.9% (active) and -13.8% (active) in the assay on SR leukemia; 83.2% (inactive) and 80.6% (inactive) in the assay with OVCAR-8 ovarian; 98% (inactive) and 98.6% (inactive) in the assay on OVCAR-5 ovarian; 33.3% (inactive) and -1.1% (active) with OVCAR-4 ovarian; 83.8% (inactive) and 105% (inactive) in the assay with SK-OV-3 ovarian; 293% (inactive) and 63.1% (inactive) in the assay on IGROV1 ovarian. In addition, the growth was 87.5% (inactive) in the assay on OVCAR-3 ovarian; -7.12% (active) and 99.3% (inactive) in the assay with HS 578T breast; 78.1% (inactive) and 102% (inactive) in the assay with NCI/ADR-RES ovarian.

For the molecule `O=C(Nc1ccccc1)OCC(CN1CCCCC1)OC(=O)Nc1ccccc1` (centres undefined), the growth in the assay on SR leukemia is 82.9% (inactive); in the assay with OVCAR-8 ovarian, 92.8% (inactive) and 95.1% (inactive); in the assay with OVCAR-5 ovarian, 105% (inactive) and 96.7% (inactive); with OVCAR-4 ovarian, 76.4% (inactive) and 104% (inactive); with SK-OV-3 ovarian, 89.4% (inactive) and 93.8% (inactive); with IGROV1 ovarian, 68.8% (inactive) and 98.3% (inactive). Moreover, the growth with OVCAR-3 ovarian is 91.2% (inactive) and 101% (inactive); in the assay with HS 578T breast, 91.6% (inactive); in the assay on NCI/ADR-RES ovarian it was 85.6% (inactive) and 96.1% (inactive).

On to `CC(C)(C)OC(=O)CC1(O)CCCCC1`, for which the growth is 105% (inactive) in the assay with SR leukemia; 108% (inactive) with OVCAR-8 ovarian; 115% (inactive) in the assay on OVCAR-5 ovarian; 105% (inactive) with SK-OV-3 ovarian; 114% (inactive) with IGROV1 ovarian; 108% (inactive) in the assay on OVCAR-3 ovarian. Further, the growth in the assay with HS 578T breast is 102% (inactive); in the assay on NCI/ADR-RES ovarian, 107% (inactive).

For the molecule `CCOC(=O)NC(N)=O`, the growth was 90.3% (inactive) and 108% (inactive) in the assay with SR leukemia; 102% (inactive) and 97% (inactive) with OVCAR-8 ovarian; 101% (inactive) with OVCAR-5 ovarian; 116% (inactive) and 106% (inactive) in the assay with OVCAR-4 ovarian; 104% (inactive) and 114% (inactive) in the assay with SK-OV-3 ovarian; 98% (inactive) and 110% (inactive) with IGROV1 ovarian. The growth in the assay with OVCAR-3 ovarian was 113% (inactive) and 125% (inactive); in the assay on HS 578T breast it was 102% (inactive) and 107% (inactive); in the assay with NCI/ADR-RES ovarian, 105% (inactive) and 107% (inactive).

Consider `CN(C)C(=S)N(C)C`, for which the growth with SR leukemia is 94.9% (inactive); in the assay on RPMI-8226 leukemia it was 98.2% (inactive); in the assay on OVCAR-8 ovarian it was 109% (inactive); with SK-OV-3 ovarian, 99.7% (inactive); with IGROV1 ovarian it was 153% (inactive); in the assay with OVCAR-3 ovarian, 107% (inactive). Moreover, the values for the growth with HS 578T breast and with NCI/ADR-RES ovarian were 157% (inactive) and 102% (inactive), respectively.

On to `CC(C)(C(=O)c1cccnc1)c1cccnc1`, for which the growth with SR leukemia was 84.7% (inactive); with OVCAR-8 ovarian, 106% (inactive) and 104% (inactive); with OVCAR-5 ovarian it was 93.5% (inactive) and 94.5% (inactive); in the assay with OVCAR-4 ovarian, 110% (inactive) and 118% (inactive); in the assay with SK-OV-3 ovarian, 109% (inactive) and 115% (inactive); in the assay on IGROV1 ovarian it was 107% (inactive) and 103% (inactive). Further, the growth with OVCAR-3 ovarian was 112% (inactive) and 118% (inactive); in the assay with HS 578T breast, 94.8% (inactive) and 110% (inactive); in the assay with NCI/ADR-RES ovarian it was 106% (inactive) and 67.8% (inactive).

In the case of `COC(=O)c1nc(=S)[nH]c(C(=O)OC)c1C(=O)c1ccc(OC)cc1`, the growth with SR leukemia was 105% (inactive); in the assay on OVCAR-8 ovarian, 109% (inactive); in the assay with OVCAR-5 ovarian, 103% (inactive); in the assay with OVCAR-4 ovarian it was 112% (inactive); in the assay on SK-OV-3 ovarian, 149% (inactive); with IGROV1 ovarian, 99.9% (inactive). Also, the growth was 119% (inactive) with OVCAR-3 ovarian, 76.1% (inactive) in the assay with HS 578T breast and 99.8% (inactive) in the assay with NCI/ADR-RES ovarian.

For `CCNCc1ccccc1`, the growth with SR leukemia was 97.5% (inactive); in the assay with OVCAR-8 ovarian, 100% (inactive); with OVCAR-5 ovarian, 98.5% (inactive); in the assay on OVCAR-4 ovarian it was 114% (inactive); with SK-OV-3 ovarian, 97.5% (inactive); in the assay on IGROV1 ovarian, 106% (inactive). Also, the growth in the assay with OVCAR-3 ovarian, in the assay on HS 578T breast and in the assay with NCI/ADR-RES ovarian was 102% (inactive) throughout.

For `Cc1ccc(NC(=S)N/C=C(\c2ccccc2)S(=O)Cc2ccccc2)c(C)c1` (centres undefined), the growth in the assay with SR leukemia is 96.5% (inactive); in the assay with RPMI-8226 leukemia, 94% (inactive); with OVCAR-8 ovarian it was 99.2% (inactive); with OVCAR-4 ovarian, 91.3% (inactive); in the assay with SK-OV-3 ovarian it was 100% (inactive); in the assay on IGROV1 ovarian it was 112% (inactive). Further, the growth in the assay with OVCAR-3 ovarian was 106% (inactive); in the assay on HS 578T breast it was 94.8% (inactive); in the assay with NCI/ADR-RES ovarian, 105% (inactive).

As to `CC(=O)Oc1cc(C)c(OC(C)=O)c(C)c1C`, the growth was 118% (inactive) in the assay on SR leukemia; 99.8% (inactive) with OVCAR-8 ovarian; 125% (inactive) in the assay on OVCAR-5 ovarian; 125% (inactive) with OVCAR-4 ovarian; 125% (inactive) in the assay with SK-OV-3 ovarian; 122% (inactive) in the assay on IGROV1 ovarian. The growth is 119% (inactive) in the assay on OVCAR-3 ovarian, 91.1% (inactive) with HS 578T breast and 95.2% (inactive) in the assay on NCI/ADR-RES ovarian.

Consider `O=C1C(=O)c2ccccc2C(O)=C1CC=C(Cl)Cl`, for which the growth was 43.4% (inactive) and 55.5% (inactive) in the assay on SR leukemia; 44.3% (inactive) in the assay with OVCAR-8 ovarian; 35.3% (inactive) and 87.2% (inactive) in the assay with OVCAR-5 ovarian; 83.9% (inactive) and 84.4% (inactive) in the assay with OVCAR-4 ovarian; 73.9% (inactive) and 58.4% (inactive) with SK-OV-3 ovarian; 42.7% (inactive) in the assay with IGROV1 ovarian. Besides, the growth was 65.8% (inactive) and 67.1% (inactive) in the assay with OVCAR-3 ovarian; 82.3% (inactive) and 87.2% (inactive) in the assay on HS 578T breast; 57.6% (inactive) and 55.7% (inactive) with NCI/ADR-RES ovarian.
